Screening data as filed in PubChem.
HCMV antiviral – inhibitors of human cytomegalovirus; HFF cells, HCMV-luciferase reporter, 72 h; stronger effect = lower value; activity change, negative = inhibition, % at 57.5 µM; 410,000 compounds, 4.5% hits; AID 1259415; in the data active = activity change below about -60%; inconclusive = no clear call, values can overlap the other calls; inactive = above about -39%; also: % is scaled to controls: 0 for no effect and ±100 for the full control effect
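Two compound doses tested in HFFs infected with HCMV-luciferase, MOI 1 PFU/cell, 72 h at 37C. Lysate luminescence read with OneGlo; data normalized against buffer-only and 10uM Salinomycin inhibitor controls.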
HCV inh – blocks hepatitis C virus; Huh7.5.1 HCVcc-Cre infection, luciferase reporter, 44 h; Potency, µM (top dose mostly 41.8 µM), without a hit: top-dose activity change, negative = inhibition, usual class: inhibitors; 340,000 compounds, 3.4% hits; AID 651820; active = well fitted inhibition curve with a large enough effect; inconclusive = small, poorly fitted or top-dose-only effect, or another doubt; inactive = no such curve, though single readings can be large or run the other way; also: potency is read from the fitted curve at half-maximal effect; % is scaled to controls: 0 for no effect and ±100 for the full control effect
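Luciferase read-out (15 sec integration) after a 15 min room-temperature substrate step quantifies HCVcc-Cre infection. Cells, 1,000 per well, had compound added 4 h post-plating, then virus at ~0.5 moi, and were cultured 44 h.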
SARS PLP yeast – inhibitors of SARS-CoV papain-like protease in yeast; S. cerevisiae expressing SARS-CoV PLpro, growth rescue; AID 485353; 330,000 compounds, 0.19% hits; Potency, µM (titrated, usually from 32.9 µM), for inactives: top-dose activity, positive = growth rescue, hits mostly activators; calls by dose curve; also: potency is read from the fitted curve at half-maximal effect; 0% is about no effect; nearly all actives have a fitted effect of over 55% in size
FMDV antiviral – antivirals against foot and mouth disease virus; AID 1159524; 410,000 compounds, 1.2% hits; Potency, µM (doses to about 57.9 µM), without a hit: at the top dose activity change, negative = inhibition, usual class: inhibitors; FMDV antiviral cell-based qHTS; calls by dose curve; tested in HEK293T cells; also: read-out not given here; potency is read from the fitted curve at half-maximal effect; % is scaled to controls: 0 for no effect and ±100 for the full control effect; nearly all actives have a fitted effect of over 45% in size
MARV entry inh – Marburg virus entry inhibition | Marburg virus pseudotyped entry inhibition, cell reporter | Potency, µM (series often up to 37.8 µM), for the others: top-dose activity change, negative = inhibition, hits mostly inhibitors | 300,000 compounds, 1.8% hits | AID 540276; calls by dose curve; tested in HEK293 cells; also: potency is read from the fitted curve at half-maximal effect; % is scaled to controls: 0 for no effect and ±100 for the full control effect
Lassa entry inh – blocks Lassa virus binding to or entry into cells; Lassa virus pseudotype entry inhibition, cell reporter; Potency, µM (top dose mostly 37.9 µM), for the others: top-dose activity change, negative = inhibition, usual class: inhibitors; 300,000 compounds, 1.2% hits; AID 540256; calls by dose curve; tested in HEK293 cells; also: potency is read from the fitted curve at half-maximal effect; % is scaled to controls: 0 for no effect and ±100 for the full control effect; nearly all actives have a fitted effect of over 50% in size
* = called active by the depositor; ? = inconclusive; . = no result given; [ ] = another dose, or the depositor's remark. In the library only some 8% were active in any assay of this set; here they are far more common.

SMILES	HCMV antiviral	HCV inh	SARS PLP yeast	FMDV antiviral	MARV entry inh	Lassa entry inh
O=C(CCN1C(=O)/C(=C/c2cccs2)SC1=S)Nc1ccccn1	-26	-11%	0%	-20%	.	.
C/C1=C\[C@@H](C)C/C=C/[C@H]2[C@@H]3O[C@]3(C)[C@@H](C)[C@H]3[C@H](Cc4c[nH]c5ccccc45)NC(=O)[C@]32C(=O)/C=C/C(=O)[C@@H]1O	.	7%	-1%	32µM*	.	.
Cc1ccc(S(=O)(=O)CC(=O)N(CCCN2CCOCC2)c2nc3c(F)cccc3s2)cc1	17	2%	-3%	6%	4%[46.1 µM]	16%
COc1ccc(N(CC(=O)NN=C2CCN(C)CC2)S(=O)(=O)c2ccccc2)c(OC)c1	0	6%	-3%	-1%	21%[46.1 µM]	9%[46.1 µM]
COc1cc2c(cc1OC)CN(c1nc(-c3cccnc3)nc3ccccc13)CC2	-36	14µM*	-20%	16µM*	?	?
CN(C)c1cccc(NC2=CC(=[N+]3CCOCC3)CC(C)(C)C2)c1	47	8%	8%	4%	-13%	-26%
Cc1cccc(C2C3=C(Nc4[nH]n(-c5ccccc5)c(=O)c42)c2ccccc2C3=O)c1 (stereo not drawn)	-88*	-7%	7%	-20%	5%	5%
CN(CC(=O)NCc1ccc(F)cc1)S(=O)(=O)c1ccc(Br)s1	-71*	5%	-2%	0%	0%[46.1 µM]	-14%
COc1cccc(-c2nc3c(c(SCC(=O)N4CCOCC4)n2)Cc2c(CO)cnc(C)c2O3)c1	.	11µM*	-1%	-8%	.	.
Cc1nc2ccc(F)cc2cc1C(=O)Nc1ccc(Cl)c(Cl)c1	-61*	-16%	-1%	-19%	-14%	-18%
CCC(Cn1nnc2ccccc2c1=O)NC(=O)Nc1ccccc1OC (stereo not drawn)	15	.	.	-24%	?	15%[46.1 µM]
COc1cccc(NC(=O)CNC(=O)Cn2c(C)cc3ccccc3c2=O)c1	5	.	.	-5%	?	-2%[46.1 µM]
COc1ccc(NC(=O)c2ccccc2SCc2ccccc2)cc1	-106*	.	.	1%	.	.
C=CC(=O)Nc1cc2c(Nc3ccc(F)c(Cl)c3)ncnc2cc1OCCCN1CCOCC1	-19	.	.	.	.	.
O=c1c2sc(-c3ccccc3)cc2nc2n1CCCCC2	?	-13%	-4%	11%	?	-17%
Cc1cccc(NC(=O)CSc2nc3ccccc3c(=O)n2C)c1	?	10µM*	-5%	?	7.1µM*	?
N/C(=N\OC(=O)c1ccc(Cl)c(Cl)c1)c1ccccn1	114	17%	-9%	-53%	?	?
COc1ccc(-c2nc3cnc(N(C)C)nc3n(Cc3ccc(F)cc3)c2=O)cc1	.	.	.	-12%	.	.
O=C(COC(=O)c1ccc(O)cc1)c1ccc2c(c1)OCCO2	56	5%	3%	0%	28%	-17%
Cc1ccc(NC(=O)Nc2nc3ccccc3s2)cc1NC(=O)Nc1nc2ccccc2s1	-74*	14µM*	-1%	4%	.	.
Cn1nnnc1SCC(=O)Nc1ncc(C(F)(F)F)cc1Cl	18	-2%	-10%	2%	-1%	?
COc1ccc2c(c1)CCc1cc(C(=O)N3CCN(c4ccc(N5CCOCC5)nn4)CC3)sc1-2	.	10µM*	-11%	?	.	.
COc1ccc(-c2csc(NC(=O)Cc3ccccc3F)n2)cc1OC	?	10µM*	-42%	-27%	?	.
Cc1cc(=O)c2cc(C(=O)Nc3ccc(F)cc3)ccc2[nH]1	5	.	.	-7%	5%[46.1 µM]	7%[46.1 µM]
COc1ccc(OCc2nnc(SCC(=O)N3CCCc4ccccc43)n2-c2ccc(C)cc2)cc1	-9	10µM*	0%	-15%	?	?
SMILES	HCMV antiviral	HCV inh	SARS PLP yeast	FMDV antiviral	MARV entry inh	Lassa entry inh
Cc1ccc(OCC(=O)Nc2ccc3c(c2)nc(CCN2CCN(c4ccccn4)CC2)n3C)cc1	-77*	.	.	3.5µM*	.	.
Cc1noc(C)c1C(=O)Nc1cccc2ncccc12	-19	-1%	3%	0%	-7%[46.1 µM]	9%
COc1cccc(CNC(=O)Cn2nc3c(cc2=O)CCCC3)c1OC	?	.	.	8%	.	-4%[46.1 µM]
O=S(=O)(Nc1cc(S(=O)(=O)N2CCOCC2)ccc1O)c1ccc2c(c1)OCCCO2	0	-3%	-2%	10%	.	.
COCCN(Cc1ccccc1)C(=S)Nc1ccc(Cl)cc1	-8	-23%	1%	40%	.	.
Cc1ccc(Cl)cc1N1CCN(C(=O)c2cnn(-c3ccc(Cl)cc3)c2C2CCNCC2)CC1	-101*	.	.	-25%	.	?
O=C(c1ccc(-c2ccccc2)cc1)N1CCC2CC1c1cc(-c3ccc4c(c3)OCO4)ccc12 (stereo not drawn)	-7	.	.	23%	.	.
O=C(Cc1ccc(Cl)cc1Cl)Nc1ccncc1	-66*	8.9µM*	-13%	?	-40%[46.1 µM]	-3%[46.1 µM]
CC(C)(C)c1ccc(-c2nc3cc(NC(=O)c4cccc(Br)c4)ccc3o2)cc1	-16	.	.	0%	.	10%[46.1 µM]
S=c1[nH]nc(-c2cccs2)n1/N=C/c1cn(-c2ccccc2)nc1-c1cccs1	95	?	3%	5%	?	?
CC(NC(=O)c1ccccc1)c1ccc(F)cc1 (stereo not drawn)	-12	4%	-11%	-12%	-2%	-5%
OC(Cc1ccnc2ccccc12)C(Cl)(Cl)Cl (stereo not drawn)	-80*	11µM*	.	?	?	?
CCN(c1ccccc1)S(=O)(=O)c1ccc(C(=O)N2CCN(c3ccccc3)CC2)cc1	5	?	11%	-22%	?	7.9µM*
Cc1nc(C(F)(F)F)ccc1C(=O)N1CCC1(C)C(=O)NS(=O)(=O)c1ccc(C(C)(C)C)cc1 (stereo not drawn)	-81*	.	.	-16%	.	.
CCCCCCCCn1cnc2c(N)c(C)c(C)cc21	-13	1.6µM*	-4%	-28%	?	?
COc1ccc(-n2sc3ccc(F)cc3c2=O)cc1	-5	2.8µM*	0%	-59%	.	.
COc1ccc(NC2CCCN(C(=O)c3ccc4[nH]c(C)c(C)c4c3)C2)cc1 (stereo not drawn)	13	10%	-1%	0%	-12%[46.1 µM]	?
COCCn1c(=O)cnc2cnc(Oc3ccc(OC)cc3)nc21	.	.	.	5%	.	.
CC(C)(O)C#Cc1ccc(C(=O)N2CCN(c3ccc([N+](=O)[O-])cc3)CC2)cc1	-85*	?	-2%	?	?	?
CCOC(=O)Cc1c(C)nc2cc(-c3ccc(C(C)(C)C)cc3)nn2c1C	-9	.	.	-12%	16%[46.1 µM]	11%[46.1 µM]
COc1ccc(NC(=O)CN(C)S(=O)(=O)c2ccc(C(=O)N3CCOCC3)s2)cc1	-5	.	.	-18%	.	11%[46.1 µM]
COc1ccccc1NC(=O)COC(=O)/C=C/c1ccc(OC)c(OC)c1	42	?	-8%	0%	-2%	?
Cc1ccc(C(CNS(=O)(=O)c2ccc([N+](=O)[O-])cc2)N2CCN(C)CC2)cc1 (stereo not drawn)	-15	11µM*	3%	0%	?	?
